Source: PubChem BioAssay (several laboratories)
Compounds with a hit are over-represented: about 12% of the library has one in this group of screens.
CHOP inh = inhibitors of CHOP induction in ER stress response | CHO-K1 CHOP-promoter luciferase, tunicamycin-induced, 15-18 h | inhibition, % at 10 µM | 220,000 tested, 3.8% active | AID 2732;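 active = compounds that reduced the stress-induced luciferase reporter signal by more than about 70% of percent inhibition, limit read from the data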
L major viab = Leishmania major promastigote growth inhibition | Leishmania major promastigotes, resazurin fluorescence viability | AID 1063 | 200,000 tested, 9% active | inhibition, % at 10 µM; in the data active = inhibition above about 50%;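 also: promastigotes grown with compound for 44 hours at 28 °C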
Arbovirus inh = blocks arbovirus infection; arbovirus infection cell-based antiviral screen; inhibition, % at 10 µM; 200,000 tested, 0.37% active; AID 1251; in the data active = inhibition above about 30%
WT yeast gro inh = growth inhibition of WT yeast, mitochondrial fusion screen | mitochondrial fusion phenotypic screen, WT strain | inhibition, % at 10 µM | 190,000 tested, 2.1% active; in the data active = inhibition above about 58%; tested in S. cerevisiae
Numbers stand for hits; – = inactive; · = not tested or not shown.

SMILES | CHOP inh | L major viab | Arbovirus inh | WT yeast gro inh
NS(=O)(=O)c1ccc(NC(=S)N2CCN(Cc3ccc(Cl)c(Cl)c3)CC2)cc1 | – | – | – | –
COc1ccc(CCNC(=O)CCc2ccc(S(=O)(=O)NCC(C)C)cc2)cc1OC | – | – | – | –
CN1/C(=C\C=C(/C#N)C(=O)Nc2ccccc2F)C(C)(C)c2ccccc21 | – | – | – | –
CC1CC(=O)C2=C(C1)Nc1ccccc1SC2c1ccc(F)cc1 (centres undefined) | – | 68.0 | – | –
C=CCn1c(C(C)NC(=O)c2cccc(C)c2)n[nH]c1=S (centres undefined) | – | – | – | –
CCC(=O)Nc1cccc(-n2nnnc2SCC(=O)c2ccc(C)c(C)c2)c1 | – | 99 | – | –
O=C(COc1ccc(S(=O)(=O)N2CCCC2)cc1Cl)NCc1ccc2c(c1)OCO2 | – | – | – | –
O=C(COC(=O)/C=C/c1cccs1)Nc1cccc(S(=O)(=O)N2CCCC2)c1 | – | – | – | –
Nc1cnc(CNc2ccccc2Cl)cn1 | – | · | · | ·
COC(=O)c1ccccc1NC(=S)NC(NC(=O)c1ccccc1[N+](=O)[O-])C(Cl)(Cl)Cl (centres undefined) | – | 96 | – | –
O=C(Oc1cccc2cccnc12)c1ccco1 | – | 99 | – | –
Cc1noc(/C=C/c2cccs2)c1S(=O)(=O)N1CCC(C(=O)NCCCN2CCCC(C)C2)CC1 (centres undefined) | – | 96.1 | – | –
CNCC/C=C1/c2ccccc2CSc2ccccc21 | – | 90 | – | –
Cc1ccc(Cl)cc1NC(=O)Nc1cccs1 | – | – | – | –
O=S(=O)(c1ccc(N2CCOCC2)nc1)N(Cc1ccccn1)Cc1ccccn1 | – | · | · | ·
COc1ccc(NC(=S)NCCN2CCC(C)CC2)cc1Cl | – | 69 | – | –
COc1ccccc1N1CC(C)(C)C(=O)N(C(=O)c2ccc(Cl)cc2)C1=S | – | · | · | ·
OCC1(CCCc2ccccc2)CCN(Cc2cnc(N3CCOCC3)s2)CC1 | – | 79 | – | –
O=C(Nc1cc(Oc2ccc(Cl)cc2)cc([N+](=O)[O-])c1)c1ccco1 | – | 64 | – | –
CCOC(=O)C1(Cc2cccc(F)c2)CCN(C(=O)c2cnccn2)CC1 | – | – | – | –
O=C(C1CCCO1)N1CCN(S(=O)(=O)c2ccccc2)CC1 (centres undefined) | – | – | – | –
Cc1cc(NC(=O)Cc2ccccc2)c2ccccc2n1 | – | – | – | –
CC(C)CN(CC(C)C)S(=O)(=O)N1CCC(C(=O)NCc2ccc3c(c2)OCO3)CC1 | – | – | – | –
NC(=O)c1sc2nc3c(c(-c4cccs4)c2c1N)CCCC3 | 76 | – | – | –
COc1ccc2[nH]c(C)cc(=O)c2c1 | – | – | – | –
SMILES | CHOP inh | L major viab | Arbovirus inh | WT yeast gro inh
CC1CCC(C(C)C)C(OC(=O)C[n+]2cccc(C(N)=O)c2)C1 (centres undefined) | – | – | – | –
O=C(CCSc1nc(-c2ccco2)cc(C(F)(F)F)n1)N1CCCc2ccccc21 | – | 76 | – | –
CN(Cc1ccccc1)C(=O)COC(=O)C1=NNC(=O)CC1 | – | 51.9 | – | –
O=C(CSc1cccc[n+]1[O-])Nc1cc(S(=O)(=O)N2CCOCC2)ccc1Cl | – | 68 | – | –
CN1C(C(=O)NCc2ccc(OC(F)(F)F)cc2)CC2Cn3c(nc4ccccc43)C21 (centres undefined) | – | · | · | ·
COc1ccc(C2N(c3ccc(Cl)cc3)N=C(C(C)=O)N(C)N2C(C)=O)cc1 (centres undefined) | – | 58 | – | 67
COc1ccc(-c2cc(C(F)F)n3ncc(C(=O)N4CCSCC4)c3n2)cc1 | – | – | – | –
CS(=O)(=O)c1ncc(Cl)c(C(=O)Nc2ccc3ccccc3c2)n1 | 105.5 | – | – | –
COc1ccc(CNc2oc(COc3ccc(Cl)cc3)nc2C#N)cc1 | – | – | – | 71
Cc1nc2ccc(NC(=O)C3CCN(S(=O)(=O)c4cccs4)CC3)cc2s1 | – | 65 | – | –
O=C(CSc1cccc[n+]1[O-])Nc1ccccc1Oc1ccccc1 | – | 100 | – | –
O=C(CSc1nc(-c2cccs2)cc(C(F)(F)F)n1)Nc1cc(OCC(F)(F)C(F)F)cc([N+](=O)[O-])c1 | – | 84 | – | –
Cc1ccccc1Cn1cc(NC(=O)c2nn(C)cc2Cl)cn1 | – | – | – | –
Cc1[nH]c(=O)[nH]c(=O)c1S(=O)(=O)NCC12CC3CC(CC(C3)C1)C2 | – | – | – | –
O=C(Oc1cccc2cccnc12)c1cccs1 | – | 100 | – | –
CN(C)CCNc1ncnc2c1cnn2-c1ccc(Cl)cc1 | – | 98 | – | –
Cc1cccc(N2CCN(CC(O)COc3ccccc3Cl)CC2)c1 (centres undefined) | – | · | · | ·
C=CCNc1nc(N2CCCC2)nc2ccccc12 | – | 100 | – | –
Cc1nc2c(ncn2-c2ccccc2)c(=O)n1NC(=O)CN1CCCCC1 | – | · | · | ·
Cc1ccc(NC(=O)Nc2cccn(Cc3c(F)cccc3Cl)c2=O)cc1 | – | – | – | –
CC(Oc1ccc(NC(=O)c2ccco2)cc1)C(=O)N1c2ccccc2CC1C (centres undefined) | – | 57.5 | – | –
Cc1ccccc1NC(=O)c1ccc(NC(=O)C2CC(=O)OC23CCCCC3)cc1 (centres undefined) | – | – | – | –
CC1CC(C)CN(C(=O)c2ccc3c(c2)N(Cc2ccccc2)CCS3)C1 (centres undefined) | 73 | – | – | –
Cc1cc(C)cc(NC(=O)COc2ccc(C(=S)N3CCOCC3)cc2)c1 | – | – | – | –
COc1cc([C@H]2[C@@H]3CCCC[C@]3(O)CCN2CC(=O)Nc2ccc(C)cc2C)ccc1O | – | 65 | – | –
SMILES | CHOP inh | L major viab | Arbovirus inh | WT yeast gro inh
CC1(C)COC(c2coc3ccccc3c2=O)OC1 | – | – | – | –
O=C(Nc1nnc(SCc2ccc(F)cc2)s1)c1ccccn1 | – | 99 | – | –
Cc1ccc(C)c(NC(=S)NCCSc2ccc(Cl)cc2)c1 | – | – | – | 77.8
O=C(CN(c1ccccc1)S(=O)(=O)c1ccc(F)cc1)NC1CCS(=O)(=O)C1 (centres undefined) | – | – | – | –
Cc1cccc(NC(=S)NCCSc2ccc(Cl)cc2)c1 | – | – | – | 80.6
O=C(Nc1nc2ccc(F)cc2s1)c1ccccn1 | 81 | 100 | – | 79
O=C(CN1CCN(Cc2ccccc2)CC1)Nc1ccc([N+](=O)[O-])cc1C(=O)Nc1ccccc1F | – | 99 | – | –
Cc1nn(Cc2ccc(F)cc2)c(C)c1NC(=O)c1noc2c1CCCCC2 | – | – | – | –
CCCCNS(=O)(=O)c1ccc2nc(-c3cccnc3)cc(C(=O)NC(C)C)c2c1 | – | – | – | –
Cc1ccc(S(=O)(=O)NNC(=O)c2ccoc2C)cc1 | – | · | · | ·
COc1ccc(Cl)cc1NC(=O)Nc1cccc([N+](=O)[O-])c1C | 84 | – | – | –
OCCn1c(Cl)nc2ccccc21 | – | – | – | –
COc1cc2cc(C(c3nnnn3C3CCCC3)N3CCc4ccccc43)c(=O)[nH]c2cc1OC (centres undefined) | – | – | – | –
Cc1ccc(CCNC(=O)CN(C)S(=O)(=O)c2ccc3c(c2)n(C)c(=O)c(=O)n3C)cc1 | – | · | · | ·
COc1cccc2c1OCC(CN1CCN(CCC(C)C)C(CCO)C1)=C2 (centres undefined) | – | 69.9 | – | –
O=C(NNc1ccc(Cl)cc1)c1c(F)cccc1Cl | – | · | · | ·
CCc1ccc2c(c1)C(c1ccc([N+](=O)[O-])cc1)=NNC(c1ccc(Br)cc1)=N2 | 84 | – | – | –
C=CCc1ccccc1OCC(O)CN1CCN(c2ccc(C)cc2)CC1 (centres undefined) | 79 | 69 | – | –
